Reference: PubChem BioAssay (EPA / NIEHS)
Results filed as inconclusive are left out. Calls of active or inactive are those of the source. Rule for the calls, unless noted: active = hit-call score of the fitted dose curve at least 0.9, where 1 is the maximum; inactive = score below 0.9.

Legend:
[1] = ATG_Sox_CIS: Attagene CIS-FACTORIAL HepG2 Assay for human SRY-box transcription factor (SOX) (AID 2282960); conditions: HepG2 Attagene cis-factorial SOX reporter, mRNA; actives raise or lower the signal
Procedure, shortened: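 Using transiently transfected HepG2 cells, reporter transcription driven by cis elements was assessed 24 h after dosing. Signal was fluorescence of capillary-separated RT-PCR products, with DMSO defining baseline activity.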

[2] = target: Transcription factor Sp1 (Homo sapiens) (UniProt P08047); experiment: ATG_Sp1_CIS: Attagene CIS-FACTORIAL HepG2 Assay for human Specificity Protein 1 (Sp1) (AID 2282961); conditions: HepG2 Sp1 cis-reporter transcription, actives raise or lower the signal
Procedure, shortened: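 After transient transfection of HepG2 cells with cis-promoter reporter units and 24 h chemical treatment, reporter transcripts were quantified by RT-PCR and capillary electrophoresis fluorescence. Gain- and loss-of-signal fitted against DMSO.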

[3] = ATG_SREBP_CIS: Attagene CIS-FACTORIAL HepG2 Assay for human Sterol Regulatory Element Binding (SREBP) (AID 2282962); conditions: HepG2 Attagene cis-factorial SREBP reporter, mRNA; actives raise or lower the signal
Procedure, shortened: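 Values derive from bidirectional curve fitting with DMSO as baseline. The underlying measurement is reporter mRNA from cis-element-regulated units in transiently transfected HepG2, quantified by RT-PCR and capillary electrophoresis after 24 h exposure.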

[4] = target: Signal transducer and activator of transcription 3 (Homo sapiens) (UniProt P40763); experiment: ATG_STAT3_CIS: Attagene CIS-FACTORIAL HepG2 Assay for human Signal Transducer and Activator of Transcription 3 (STAT3) (AID 2282963); conditions: HepG2, Attagene cis-factorial STAT3 reporter transcription; actives raise or lower the signal
Procedure, shortened: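 HepG2, MRTU-transfected, 24 h dosing. RNA → RT → PCR → FAM label → HpaI → CE. Bidirectional fit vs DMSO.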

[5] = ATG_TA_CIS: Attagene CIS-FACTORIAL HepG2 Assay for human TA Basal Promoter (AID 2282964); conditions: HepG2 Attagene CIS-factorial TA basal promoter reporter; actives raise or lower the signal
Procedure, shortened: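 Fluorescence from labelled RT-PCR reporter fragments, separated by capillary electrophoresis, gives the signal. Cells: HepG2 transiently carrying multiple reporter units, 24 h chemical dosing. Gain or loss relative to DMSO.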

[6] = ATG_TAL_CIS: Attagene CIS-FACTORIAL HepG2 Assay for human TAL Basal Promoter (AID 2282966); conditions: HepG2 Attagene cis-factorial TAL promoter reporter; actives raise or lower the signal;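 note: background control endpoint measuring basal TAL promoter reporter mRNA not a specific factor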
Procedure, shortened: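 Basal-promoter background-control endpoint from a multiplexed HepG2 reporter panel. Cells were exposed 24 h, then reporter mRNA was read by RT-PCR/CE fluorescence and fitted in both directions relative to DMSO.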

[7] = ATG_TGFb_CIS: Attagene CIS-FACTORIAL HepG2 Assay for human Transforming Growth Factor (TGF) (AID 2282967); conditions: HepG2 Attagene CIS TGFb reporter, mRNA transcription; actives raise or lower the signal
Procedure, shortened: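 Bidirectional fitting relative to DMSO gave the endpoint. Underlying data: reporter mRNA from HepG2 cells carrying transiently transfected cis-regulated reporter constructs, harvested 24 h after dosing and analyzed by RT-PCR and capillary electrophoresis.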

[8] = ATG_VDRE_CIS: Attagene CIS-FACTORIAL HepG2 Assay for human Vitamin D Receptor Element (VDRE) (AID 2282968); conditions: HepG2 VDRE cis-reporter transcription, actives raise or lower the signal
Procedure, shortened: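 Steps: transfect HepG2 with multiple reporter transcription units; dose chemicals 24 h; isolate RNA; RT-PCR; label with 6-FAM primer extension; HpaI digest; capillary electrophoresis. Curves fitted both directions against DMSO.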

[9] = target: X-box-binding protein 1 (Homo sapiens) (UniProt P17861); experiment: ATG_Xbp1_CIS: Attagene CIS-FACTORIAL HepG2 Assay for human X-box Binding Protein 1 (XBP1) (AID 2282972); conditions: HepG2 XBP1 cis-element reporter, Attagene multiplex; actives raise or lower the signal
Procedure, shortened: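 Human hepatoma HepG2, cis-element reporter system, 24 h treatment; mRNA quantified by RT-PCR/CE fluorescence; fit relative to DMSO.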

[10] = target: Androgen receptor (Homo sapiens) (UniProt P10275); experiment: ATG_AR_TRANS: Attagene TRANS-FACTORIAL HepG2 Assay for human Androgen Receptor (AR) (AID 2282973; active = hit-call score of the fitted dose curve at least 0.9, where 1 is the maximum); conditions: HepG2 Attagene TRANS-FACTORIAL AR reporter transcription
Procedure, shortened: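 HepG2 cells transiently transfected with AR-Gal4 chimera and GAL4-UAS reporter units; chemical exposure 24 h. Reporter mRNA quantified by RT-PCR with fluorescent labelling and capillary electrophoresis; gain-of-signal fitted against DMSO.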

[11] = ATG_GAL4_TRANS: Attagene TRANS-FACTORIAL HepG2 Assay for GAL4 (Internal Marker) (AID 2282976; active = hit-call score of the fitted dose curve at least 0.9, where 1 is the maximum); conditions: HepG2 Attagene TRANS GAL4 internal marker reporter
Procedure, shortened: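 Background-control readout: GAL4-UAS reporter transcript in transiently transfected HepG2 cells after 24 h compound exposure. Measured by RT-PCR, 6-FAM primer extension, HpaI digest and capillary electrophoresis; gain-of-signal fit versus DMSO.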

[12] = target: Estrogen-related receptor gamma (Homo sapiens) (UniProt P62508); experiment: ATG_ERRg_TRANS: Attagene TRANS-FACTORIAL HepG2 Assay for human Estrogen-Related Receptor gamma (ERRg) (AID 2282977; active = hit-call score of the fitted dose curve at least 0.9, where 1 is the maximum;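 note: hits increase reporter signal over DMSO so potencies reflect activators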); conditions: HepG2 Attagene TRANS reporter, ERRg transactivation
Procedure, shortened: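 Induction of reporter transcripts through a chimeric NR-Gal4 protein is quantified in transfected human HepG2 liver cells after 24 h chemical exposure, using RT-PCR with capillary electrophoresis detection and DMSO as baseline.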

[13] = target: Bile acid receptor (Homo sapiens) (UniProt Q96RI1); experiment: ATG_FXR_TRANS: Attagene TRANS-FACTORIAL HepG2 Assay for Farnesoid X Receptor (FXR) (AID 2282979; active = hit-call score of the fitted dose curve at least 0.9, where 1 is the maximum;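 note: hits raise reporter mRNA above DMSO so AC50 marks FXR activation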); conditions: HepG2 Attagene TRANS FXR-GAL4 reporter transcription
Procedure, shortened: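 HepG2 cells were transiently transfected with GAL4-UAS reporters driven by chimeric NR-Gal4 proteins and dosed for 24 h. Reporter mRNA was quantified by RT-PCR, fluorescent labelling, HpaI digestion and capillary electrophoresis, with gain of signal scored versus DMSO.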

[14] = target: Oxysterols receptor LXR-alpha (Homo sapiens) (UniProt Q13133); experiment: ATG_LXRa_TRANS: Attagene TRANS-FACTORIAL HepG2 Assay for human Liver X Receptor alpha (LXRa) (AID 2282980; active = hit-call score of the fitted dose curve at least 0.9, where 1 is the maximum); conditions: HepG2 Attagene TRANS reporter, LXRa transactivation
Procedure, shortened: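 HepG2 cells transiently transfected with GAL4-UAS reporter units for chimeric NR-Gal4 proteins, exposed to chemicals for 24 h. Reporter mRNA quantified by RT-PCR and capillary electrophoresis; gain of signal fitted relative to DMSO.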

[15] = ATG_TCF_b_cat_CIS: Attagene CIS-FACTORIAL HepG2 Assay for human T-Cell-Factor with beta-catenin (TCF/b-cat) (AID 2282965); conditions: HepG2 TCF/beta-catenin cis-reporter transcription, actives raise or lower the signal
Procedure, shortened: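 HepG2 cells transiently transfected with multiple cis-promoter-regulated reporter transcription units, so endogenous transcription factor activity is measured. Reporter mRNA read 24 hours after dosing by RT-PCR, fluorescent labelling and capillary electrophoresis; bidirectional fitting against DMSO.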

[16] = ATG_M_19_TRANS: Attagene TRANS-FACTORIAL HepG2 Assay for M19 Transcription Factor (Internal Marker) (AID 2282974; active = hit-call score of the fitted dose curve at least 0.9, where 1 is the maximum); conditions: HepG2 Attagene TRANS-FACTORIAL M19 internal marker reporter
Procedure, shortened: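 Gain-of-signal in reporter mRNA, relative to DMSO, was scored from capillary electrophoresis fluorescence. HepG2 cells carried transiently transfected multiple reporter transcription units and were incubated with test chemicals for 24 h.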

[17] = target: Glucocorticoid receptor (Homo sapiens) (UniProt P04150); experiment: ATG_GR_TRANS: Attagene TRANS-FACTORIAL HepG2 Assay for human Glucocorticoid Receptor (GR) (AID 2282978; active = hit-call score of the fitted dose curve at least 0.9, where 1 is the maximum;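 note: activators score as hits since higher reporter transcript over DMSO is fitted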); conditions: HepG2 Attagene TRANS GR reporter, mRNA transcription
Procedure, shortened: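 HepG2 transient transfection, multiple reporter units, GAL4-UAS under NR-GAL4 chimera control. 24 h treatment. Reporter mRNA by RT-PCR/CE fluorescence, DMSO as negative control.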

[18] = target: Estrogen receptor (Homo sapiens) (UniProt P03372); experiment: ATG_ERa_TRANS: Attagene TRANS-FACTORIAL HepG2 Assay for human Estrogen Receptor alpha (ERa) (AID 2282970; active = hit-call score of the fitted dose curve at least 0.9, where 1 is the maximum); conditions: HepG2 Attagene TRANS ERa GAL4 reporter, mRNA
Procedure, shortened: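 Gal4-fusion ERa transactivation, measured as reporter transcript level in transiently transfected HepG2 cells. Exposure 24 h; RT-PCR plus capillary electrophoresis with fluorescence detection.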

[19] = target: Steroid hormone receptor ERR1 (Homo sapiens) (UniProt P11474); experiment: ATG_ERRa_TRANS: Attagene TRANS-FACTORIAL HepG2 Assay for human Estrogen-Related Receptor alpha (ERRa) (AID 2282971; active = hit-call score of the fitted dose curve at least 0.9, where 1 is the maximum); conditions: HepG2 Attagene TRANS reporter, ERRa transactivation
Procedure, shortened: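 HepG2 cells transiently transfected with GAL4-UAS reporter units and chimeric NR-Gal4 constructs; after 24 hour compound incubation, reporter mRNA quantified by RT-PCR, fluorescent labelling and capillary electrophoresis, gain of signal versus DMSO.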

[20] = target: Nuclear receptor subfamily 1 group I member 3 (Homo sapiens) (UniProt Q14994); experiment: ATG_CAR_TRANS: Attagene TRANS-FACTORIAL HepG2 Assay for human Constitutive Androstane Receptor (CAR) (AID 2282969; active = hit-call score of the fitted dose curve at least 0.9, where 1 is the maximum;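 note: activators raise reporter mRNA above DMSO so AC50 marks induction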); conditions: HepG2 Attagene TRANS-FACTORIAL CAR reporter
Procedure, shortened: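 Steps: transient transfection of HepG2 with multiple GAL4-UAS reporter units; 24 h compound incubation; RNA isolation, RT-PCR, 6-FAM primer extension, HpaI digest; capillary electrophoresis. Gain-of-signal relative to DMSO negative control.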

Measured: AC50

Sequence of Bile acid receptor (Homo sapiens) (Q96RI1 whole entry, looked up, the tested form may be a part): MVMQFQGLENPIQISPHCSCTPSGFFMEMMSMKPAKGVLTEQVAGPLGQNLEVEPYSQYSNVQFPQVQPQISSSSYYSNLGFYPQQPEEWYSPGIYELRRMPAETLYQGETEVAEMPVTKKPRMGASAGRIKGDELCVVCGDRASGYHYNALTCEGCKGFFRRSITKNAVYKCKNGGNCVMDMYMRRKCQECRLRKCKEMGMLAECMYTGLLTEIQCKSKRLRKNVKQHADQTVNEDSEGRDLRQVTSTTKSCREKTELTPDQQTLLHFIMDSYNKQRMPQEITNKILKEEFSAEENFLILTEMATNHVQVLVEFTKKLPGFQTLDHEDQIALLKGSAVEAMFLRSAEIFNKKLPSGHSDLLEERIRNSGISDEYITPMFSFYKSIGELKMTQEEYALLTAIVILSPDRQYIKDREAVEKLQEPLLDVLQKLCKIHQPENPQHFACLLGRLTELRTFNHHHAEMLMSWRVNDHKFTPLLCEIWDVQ
Sequence of Signal transducer and activator of transcription 3 (Homo sapiens) (P40763 whole entry, looked up): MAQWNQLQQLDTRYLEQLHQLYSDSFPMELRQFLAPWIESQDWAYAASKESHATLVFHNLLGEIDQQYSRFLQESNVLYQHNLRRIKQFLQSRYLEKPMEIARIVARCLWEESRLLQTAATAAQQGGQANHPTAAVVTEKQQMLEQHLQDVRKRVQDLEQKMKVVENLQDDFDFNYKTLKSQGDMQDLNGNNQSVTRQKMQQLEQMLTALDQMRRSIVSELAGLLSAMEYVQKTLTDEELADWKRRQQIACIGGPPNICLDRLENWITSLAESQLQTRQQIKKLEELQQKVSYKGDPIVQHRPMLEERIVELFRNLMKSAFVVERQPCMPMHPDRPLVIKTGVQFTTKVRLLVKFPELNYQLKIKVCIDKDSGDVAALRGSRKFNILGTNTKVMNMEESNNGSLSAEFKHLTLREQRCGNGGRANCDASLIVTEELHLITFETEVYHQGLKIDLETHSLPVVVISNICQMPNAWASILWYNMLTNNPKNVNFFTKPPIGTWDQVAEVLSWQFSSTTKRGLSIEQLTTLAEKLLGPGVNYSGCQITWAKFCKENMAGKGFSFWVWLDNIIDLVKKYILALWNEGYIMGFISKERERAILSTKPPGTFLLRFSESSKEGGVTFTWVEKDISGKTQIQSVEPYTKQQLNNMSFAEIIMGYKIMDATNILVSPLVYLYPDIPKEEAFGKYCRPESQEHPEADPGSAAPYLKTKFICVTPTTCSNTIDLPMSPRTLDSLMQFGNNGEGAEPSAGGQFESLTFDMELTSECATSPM
Sequence of Transcription factor Sp1 (Homo sapiens) (P08047 whole entry, looked up): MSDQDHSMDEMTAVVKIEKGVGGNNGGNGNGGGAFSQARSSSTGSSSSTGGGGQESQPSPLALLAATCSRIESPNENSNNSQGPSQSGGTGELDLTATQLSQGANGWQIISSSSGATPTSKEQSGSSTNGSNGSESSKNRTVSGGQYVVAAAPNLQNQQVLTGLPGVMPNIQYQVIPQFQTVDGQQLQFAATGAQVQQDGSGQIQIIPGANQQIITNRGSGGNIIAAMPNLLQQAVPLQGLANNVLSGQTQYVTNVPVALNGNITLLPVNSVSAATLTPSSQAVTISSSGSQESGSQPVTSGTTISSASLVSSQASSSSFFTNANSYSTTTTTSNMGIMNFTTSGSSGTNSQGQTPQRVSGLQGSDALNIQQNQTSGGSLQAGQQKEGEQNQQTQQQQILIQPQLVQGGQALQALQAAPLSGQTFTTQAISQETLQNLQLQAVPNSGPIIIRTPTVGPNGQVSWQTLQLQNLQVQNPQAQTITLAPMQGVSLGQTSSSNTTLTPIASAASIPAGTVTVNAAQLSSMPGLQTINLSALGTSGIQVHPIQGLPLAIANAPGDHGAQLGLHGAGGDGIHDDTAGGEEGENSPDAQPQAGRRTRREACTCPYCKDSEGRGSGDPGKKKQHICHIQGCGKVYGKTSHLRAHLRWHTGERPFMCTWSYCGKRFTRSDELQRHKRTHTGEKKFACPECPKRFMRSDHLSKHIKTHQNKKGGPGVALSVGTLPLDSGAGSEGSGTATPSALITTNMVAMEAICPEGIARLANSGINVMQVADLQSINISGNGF
Sequence of Oxysterols receptor LXR-alpha (Homo sapiens) (Q13133 whole entry, looked up, the tested form may be a part): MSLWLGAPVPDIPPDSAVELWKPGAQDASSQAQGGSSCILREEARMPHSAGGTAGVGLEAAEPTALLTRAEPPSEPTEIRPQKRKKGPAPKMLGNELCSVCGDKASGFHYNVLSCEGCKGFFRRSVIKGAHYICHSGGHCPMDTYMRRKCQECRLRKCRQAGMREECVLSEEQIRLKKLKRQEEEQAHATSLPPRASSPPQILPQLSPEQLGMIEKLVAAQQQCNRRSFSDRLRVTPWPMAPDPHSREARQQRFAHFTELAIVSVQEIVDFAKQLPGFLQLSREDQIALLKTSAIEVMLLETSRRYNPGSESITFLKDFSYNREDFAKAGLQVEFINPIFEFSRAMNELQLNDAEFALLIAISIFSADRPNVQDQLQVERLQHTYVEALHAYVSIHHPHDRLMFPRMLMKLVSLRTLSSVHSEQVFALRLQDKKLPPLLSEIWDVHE
Sequence of X-box-binding protein 1 (Homo sapiens) (P17861 whole entry, looked up): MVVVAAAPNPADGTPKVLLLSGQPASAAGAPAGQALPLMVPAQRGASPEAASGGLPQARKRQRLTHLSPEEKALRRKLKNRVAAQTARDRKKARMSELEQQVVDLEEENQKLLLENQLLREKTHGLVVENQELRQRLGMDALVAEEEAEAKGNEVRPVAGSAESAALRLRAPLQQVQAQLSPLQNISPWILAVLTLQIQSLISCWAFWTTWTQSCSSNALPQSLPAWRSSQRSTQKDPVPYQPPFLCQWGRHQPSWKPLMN
Sequence of Glucocorticoid receptor (Homo sapiens) (P04150 whole entry, looked up, the tested form may be a part): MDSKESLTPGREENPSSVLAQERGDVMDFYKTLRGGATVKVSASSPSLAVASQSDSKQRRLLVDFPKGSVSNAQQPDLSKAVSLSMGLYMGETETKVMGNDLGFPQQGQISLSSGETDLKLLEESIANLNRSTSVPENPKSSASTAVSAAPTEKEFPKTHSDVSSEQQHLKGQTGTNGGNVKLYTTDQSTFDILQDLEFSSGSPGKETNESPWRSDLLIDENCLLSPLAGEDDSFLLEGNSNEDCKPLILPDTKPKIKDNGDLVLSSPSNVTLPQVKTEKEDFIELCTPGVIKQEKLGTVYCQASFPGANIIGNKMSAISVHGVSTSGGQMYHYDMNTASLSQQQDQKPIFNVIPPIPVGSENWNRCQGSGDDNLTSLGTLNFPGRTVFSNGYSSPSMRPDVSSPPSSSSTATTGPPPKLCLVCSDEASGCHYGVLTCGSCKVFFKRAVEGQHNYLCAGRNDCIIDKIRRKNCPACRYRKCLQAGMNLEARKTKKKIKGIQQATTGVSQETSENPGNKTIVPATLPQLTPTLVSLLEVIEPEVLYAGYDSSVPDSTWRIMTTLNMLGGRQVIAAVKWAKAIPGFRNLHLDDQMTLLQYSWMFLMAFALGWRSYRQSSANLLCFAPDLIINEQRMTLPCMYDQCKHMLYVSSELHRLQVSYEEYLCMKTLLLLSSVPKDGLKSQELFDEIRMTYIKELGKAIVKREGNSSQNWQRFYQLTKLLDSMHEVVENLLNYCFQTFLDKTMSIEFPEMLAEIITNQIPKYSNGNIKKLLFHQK
Sequence of Steroid hormone receptor ERR1 (Homo sapiens) (P11474 whole entry, looked up, the tested form may be a part): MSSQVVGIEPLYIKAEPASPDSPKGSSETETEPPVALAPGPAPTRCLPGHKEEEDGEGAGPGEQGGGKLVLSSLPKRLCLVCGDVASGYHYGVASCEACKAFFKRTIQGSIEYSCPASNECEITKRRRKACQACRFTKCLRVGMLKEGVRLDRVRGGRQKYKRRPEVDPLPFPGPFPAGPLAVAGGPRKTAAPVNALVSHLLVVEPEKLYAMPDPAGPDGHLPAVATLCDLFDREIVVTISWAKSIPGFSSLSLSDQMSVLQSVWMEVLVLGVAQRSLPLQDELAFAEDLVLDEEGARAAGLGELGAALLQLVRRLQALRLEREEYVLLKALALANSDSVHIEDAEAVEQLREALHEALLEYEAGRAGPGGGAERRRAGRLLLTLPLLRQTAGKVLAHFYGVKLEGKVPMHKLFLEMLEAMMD
Sequence of Estrogen receptor (Homo sapiens) (P03372 whole entry, looked up, the tested form may be a part): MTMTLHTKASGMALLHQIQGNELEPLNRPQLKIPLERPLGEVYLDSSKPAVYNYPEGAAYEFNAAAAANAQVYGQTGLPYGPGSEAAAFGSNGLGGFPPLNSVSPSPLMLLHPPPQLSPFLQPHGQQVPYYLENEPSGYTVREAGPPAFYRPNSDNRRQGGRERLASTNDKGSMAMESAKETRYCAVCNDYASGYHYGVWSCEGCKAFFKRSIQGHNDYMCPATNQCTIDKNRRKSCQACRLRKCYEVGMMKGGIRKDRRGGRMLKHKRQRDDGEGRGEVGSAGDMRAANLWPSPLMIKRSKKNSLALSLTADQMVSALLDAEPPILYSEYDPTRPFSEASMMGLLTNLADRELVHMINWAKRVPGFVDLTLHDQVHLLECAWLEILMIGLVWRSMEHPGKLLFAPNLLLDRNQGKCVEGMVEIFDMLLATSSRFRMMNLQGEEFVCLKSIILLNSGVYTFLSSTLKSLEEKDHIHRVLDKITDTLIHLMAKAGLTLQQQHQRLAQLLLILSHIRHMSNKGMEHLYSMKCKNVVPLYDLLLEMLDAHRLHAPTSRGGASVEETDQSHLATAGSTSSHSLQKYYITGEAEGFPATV
Sequence of Estrogen-related receptor gamma (Homo sapiens) (P62508 whole entry, looked up, the tested form may be a part): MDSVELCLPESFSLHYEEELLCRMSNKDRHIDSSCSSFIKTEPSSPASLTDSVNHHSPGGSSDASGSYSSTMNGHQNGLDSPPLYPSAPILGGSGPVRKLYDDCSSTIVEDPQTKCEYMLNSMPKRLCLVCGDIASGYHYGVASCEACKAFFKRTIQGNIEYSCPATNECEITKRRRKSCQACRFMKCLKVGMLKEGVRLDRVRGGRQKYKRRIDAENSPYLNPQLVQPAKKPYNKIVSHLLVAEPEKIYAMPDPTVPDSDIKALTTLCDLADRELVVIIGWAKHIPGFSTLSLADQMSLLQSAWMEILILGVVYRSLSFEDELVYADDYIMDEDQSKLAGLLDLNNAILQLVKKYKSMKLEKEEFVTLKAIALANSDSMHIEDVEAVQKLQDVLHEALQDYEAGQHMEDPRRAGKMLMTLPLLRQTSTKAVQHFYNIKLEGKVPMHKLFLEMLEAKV

O=S(=O)(F)C(F)(F)C(F)(F)C(F)(F)C(F)(F)F
inactive: [1] | [2] | [3] | [4] | [5] | [6] | [7] | [8] | [9] | [10] | [11] | [12] | [13] | [14]

O=C(O)COc1cc(Cl)c(Cl)cc1Cl
inactive: [1] | [2] | [3] | [4] | [5] | [15] | [6] | [7] | [9] | [16] | [17]

CCCCCCCCCCCCN(C)C
inactive: [1] | [4] | [5] | [7] | [18] | [17] | [13] | [14]
active: [2] 53.2 µM | [3] 49 µM | [15] 48.4 µM | [6] 51.4 µM | [9] 53.9 µM

CN(N=O)C(N)=O
inactive: [1] | [2] | [3] | [4] | [5] | [6] | [7] | [8] | [9] | [16] | [11] | [13]

CCC[N+](CCC)(CCC)CCC
inactive: [1] | [2] | [3] | [4] | [5] | [15] | [6] | [7] | [19] | [9] | [16] | [11]

Cc1ccccc1OP(=O)(Oc1ccccc1)Oc1ccccc1
inactive: [1] | [2] | [4] | [15] | [6] | [7] | [20] | [19] | [9] | [16] | [11] | [17] | [13] | [14]
active: [3] 7.9 µM | [8] 1.25 µM | [18] 3.57 µM
